ARNT TACC3 PPI: disruptors of human ARNT/TACC3 interaction. Q9Y6A5. AlphaScreen His-ARNT PAS-B/GST-TACC3 binding, luminescence; TACC3 fragment carries E629A point mutation. inhibition, % at 9.99 µM. actives 0.66% (n = 390,000);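 active = mean inhibition of replicates at least 50% and at least half of replicates each reaching 50%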
PvdQ inh: blocks Pseudomonas aeruginosa PvdQ acylase activity. actives 0.063% (n = 340,000). purified PvdQ acylase, fluorescence plate reader. inhibition, % at 10 µM; in the data active = inhibition above about 30%, passing the limit was not always enough
ERAP1 inh: inhibitors of human ERAP1 aminopeptidase; recombinant ERAP1, Leu-AMC fluorescence, 60 min; inhibition, % at 10.7 µM; actives 0.15% (n = 340,000);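 active = mean replicate inhibition of at least 30%, or all replicates individually reaching that 30% level; inactive = mean below 30% and not every replicate reaching it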
Ecoli rRNA inh: selective bacterial rRNA inhibition in E. coli. E. coli WT GFP vs humanized-ribosome RFP mutants, fluorescence, 24 h; hits give low values; DMSO median 0, no signal -100. GFP signal change (wild-type ribosome), % (no concentration beside the values). actives 1.6% (n = 350,000);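 active = significant combined selectivity score with lowered wild-type GFP, culture density cut under 30%, mutant RFP and density less affected; inactive = any of these conditions unmet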
F508del corr: correctors of CFTR F508del function in bronchial epithelial cells; actives 0.36% (n = 350,000); CFBE cells, YFP halide quenching; stimulated with forskolin plus potentiator P3; % fluorescence drop versus neutral controls; activity (quench increase), % at 7.58 µM; AID 720511;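 active = mean added fluorescence quench of at least 8% versus neutral control, with both replicates also reaching 8%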;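 also: cells transiently co-express mutant CFTR-F508del with the halide-sensitive YFP; corrector assay measuring rescue of mutant channel to the surface after 24 h compound exposure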
Of the large screens only hits and unclear results are named; the others gave an inactive call; ! = a repeat was not active. Rows were chosen to be rich in hits. Some 2.1% of all compounds tested hit in one or more screens of this group.

COc1ccccc1C(C)Nc1ccc(S(=O)(=O)N2CCN(C)CC2)cc1[N+](=O)[O-] (stereo not given)	ARNT TACC3 PPI 65
CCCCCCC/C=N/Nc1nnc(Cc2ccccc2)c(=O)[nH]1	none
CC(=O)N1CC(C)Sc2ccc(S(=O)(=O)NCc3ccc(F)cc3)cc21 (stereo not given)	Ecoli rRNA inh -25.6
CC(=NNC(=O)c1ccncc1)c1ccccc1O	ARNT TACC3 PPI 61, Ecoli rRNA inh -30
COc1ccc(S(=O)(=O)N[C@@H]2C=C[C@H](CC(=O)NCCc3ccncc3)O[C@H]2CO)cc1	none (no result: ARNT TACC3 PPI, PvdQ inh, ERAP1 inh)
CCOC(=O)c1ccc(-c2c(-c3cc(OC)c(OC)c(OC)c3)noc2C)cc1F	F508del corr 16
COCC(=O)N1[C@H](C#N)[C@H](c2ccc(C3=CCCC3)cc2)[C@@H]1CO	none (no result: PvdQ inh)
C[C@@H]1CN([C@H](C)CO)C(=O)c2cc(NS(=O)(=O)c3ccccc3)ccc2O[C@H]1CN(C)C(=O)Nc1cccc2ccccc12	none (no result: PvdQ inh)
CCN(CC)c1c([N+](=O)[O-])c(=O)n(CC)c2ccccc12	Ecoli rRNA inh -35 (no result: ARNT TACC3 PPI, PvdQ inh)
COCC(=O)N1CC(=O)N2[C@@H](CO)[C@H](c3ccc(C#CC4CC4)cc3)[C@@H]2C1	none (no result: ARNT TACC3 PPI, PvdQ inh)
C[C@H](O)C#Cc1cnc2c(c1)C(=O)N([C@H](C)CO)C[C@H](C)[C@@H](CN(C)CC1CCCC1)O2	none (no result: PvdQ inh)
CN1CCN(C(=O)CN2C(=O)NC(C)(c3ccc4ccccc4c3)C2=O)CC1 (stereo not given)	none
O=C(C[C@H]1C=C[C@H](NC(=O)CN2CCOCC2)[C@H](CO)O1)NCCc1ccncc1	none (no result: ARNT TACC3 PPI, PvdQ inh)
COc1ccc(NC(=O)Nc2ccc3c(c2)CC(=O)N([C@H](C)CO)C[C@H](C)[C@@H](CN(C)C(=O)Nc2ccc4c(c2)OCO4)O3)cc1	none (no result: PvdQ inh)
COC(=O)/C(=C/Nc1cccc2ccccc12)[N+](=O)[O-]	Ecoli rRNA inh -21
S=c1[nH]nc(-c2ccc3ccccc3n2)n1-c1ccc2c(c1)OCCO2	Ecoli rRNA inh -33
O=C(N[C@@H]1CC[C@@H](CCn2cc(C3(O)CCCC3)nn2)O[C@@H]1CO)C1CCOCC1	none (no result: PvdQ inh)
O=[N+]([O-])c1cc(Cl)c2cccnc2c1O	ARNT TACC3 PPI 46.0
Cc1ccc(CNc2ccc3nnc(-c4ccccc4)n3n2)cc1	none
O=C(c1cccc(F)c1)N1CC(=O)N2[C@@H](CO)[C@@H](c3ccc(C#Cc4ccc(F)cc4)cc3)[C@@H]2C1	F508del corr 8.2 (no result: ARNT TACC3 PPI, PvdQ inh)
CC(C)N(C(=O)Nc1ccc2nsnc2c1)C(C)C	Ecoli rRNA inh -16 (no result: ARNT TACC3 PPI, PvdQ inh)
COc1cnc(-c2ccccn2)nc1Oc1ccccc1	ARNT TACC3 PPI 82.1
COc1ccc(NC(=O)N2CCC(c3nc4ccccc4[nH]3)CC2)cc1	Ecoli rRNA inh -22
O=S(=O)(NCc1ccc2c(c1)OCO2)c1cccc(F)c1	none
Cn1c(C(=O)O)c(CC(=O)Nc2ccccc2F)c2ccccc21	none (no result: ERAP1 inh, Ecoli rRNA inh, F508del corr)
CS(=O)(=O)N1CC(=O)N2[C@H](C1)[C@H](c1ccc(C#Cc3ccc(F)cc3)cc1)[C@@H]2CO	F508del corr 10 (no result: ARNT TACC3 PPI, PvdQ inh)
COc1cccc(S(=O)(=O)N(C)C[C@@H]2Oc3ncc(C#CC(C)C)cc3C(=O)N([C@@H](C)CO)C[C@@H]2C)c1	none (no result: PvdQ inh, F508del corr)
COc1ccc(C)c2sc(N(CCCN(C)C)C(=O)c3ccc(S(=O)(=O)N4CCc5ccccc5C4)cc3)nc12	none
CC(C)(C)C1CCC(=NNc2nc3ccccc3[nH]2)CC1 (stereo not given)	Ecoli rRNA inh -23
N#C[C@@H]1N[C@@H](CO)[C@H]1c1ccc(C#CC2CCCCC2)cc1	none (no result: PvdQ inh)
COc1ccccc1Nc1c2c(nc3ccccc13)CCC2	F508del corr 9.8
Fc1ccc(/C=N/NC(=S)Nc2cccnc2)cc1	none
CCCC(=O)Nc1ccc2c(c1)C(=O)N(C)C[C@@H](OC)[C@H](C)CN(C(=O)c1cccnc1)[C@@H](C)CO2	none (no result: PvdQ inh)
N#Cc1ccc(-c2ccc(C3[C@@H]4CN(C(=O)C5CCC5)C[C@H]3N4)cc2)cc1 (stereo not given in full)	F508del corr 10.4! (no result: ARNT TACC3 PPI, PvdQ inh)
Cc1ccc(-c2nnc(N3CCN(C(=O)COc4cccc(C)c4)CC3)c3ccccc23)cc1	Ecoli rRNA inh -33
Cc1ccccc1OCC(O)Cn1c(NCc2ccco2)nc2c1c(=O)n(C)c(=O)n2C (stereo not given)	Ecoli rRNA inh -26.1
O=C(c1cc[n+]([O-])cc1)N1CCc2c([nH]c3ccccc23)C1c1ccccc1Cl (stereo not given)	Ecoli rRNA inh -30 (no result: F508del corr)
C[C@@H]1CN([C@@H](C)CO)S(=O)(=O)c2ccc(C#Cc3ccc(F)cc3)cc2O[C@H]1CN(C)C(=O)NC1CCCCC1	none (no result: PvdQ inh)
CCCn1nnnc1NCc1ccccc1OCc1ccc(F)cc1	none (no result: ERAP1 inh, Ecoli rRNA inh, F508del corr)
COc1ccc(CN(C)C(=O)CNC(=O)CNC(=O)c2ccc(Cl)cc2Cl)cc1F	none
CC1(C(=O)NS(=O)(=O)c2cccc(C#N)c2)CCN1C(=O)C1(c2ccc(Cl)cc2)CCC1 (stereo not given)	Ecoli rRNA inh -15 (no result: ARNT TACC3 PPI, PvdQ inh)
CN(C)S(=O)(=O)c1ccc2c(c1)/C(=C/c1cc3c([nH]1)CCCC3)C(=O)N2	F508del corr 8.6
Oc1ccc(/C=N/Nc2ccc3ccccc3c2)c(O)c1	Ecoli rRNA inh -32
Cc1cc2oc(C(=O)N3CCN(CCc4ccccn4)CC3)c(C)c2cc1C	Ecoli rRNA inh -28
Cc1c(C(=O)N/N=C/c2cccnc2)sc(=S)n1C	none (no result: ERAP1 inh, Ecoli rRNA inh, F508del corr)
O=C(C[C@H]1CC[C@H]2[C@@H](COC[C@H](O)CN2C(=O)Nc2ccc(Cl)c(Cl)c2)O1)NC1CCC1	none (no result: PvdQ inh)
CC(C)(C)c1ccc(CC(=O)N2CCC2(C)C(=O)NS(=O)(=O)c2cccc(Cl)c2)cc1 (stereo not given)	Ecoli rRNA inh -33 (no result: ARNT TACC3 PPI, PvdQ inh)
CCOC(=O)c1ccc(CC(=O)c2oc3cc(O)ccc3c2C)o1	Ecoli rRNA inh -22
CC(=O)N(C)C[C@H]1Oc2cc(-c3cncnc3)ccc2S(=O)(=O)N([C@@H](C)CO)C[C@H]1C	none (no result: PvdQ inh)
COc1ccc(N2CCN(C(=O)C3CCCN(c4ncnc5c4nc4n5CCCCC4)C3)CC2)cc1 (stereo not given)	Ecoli rRNA inh -26 (no result: ARNT TACC3 PPI)
CCOc1ccccc1N1CCN(C(=O)CCCc2nc3ccccc3s2)CC1	Ecoli rRNA inh -30 (no result: F508del corr)
N#C[C@H]1N[C@@H](CO)[C@@H]1c1ccc(C#CC2CCCC2)cc1	none (no result: PvdQ inh)
COCC(=O)Nc1ccc2c(c1)C(=O)N(C)C[C@H](OC)[C@@H](C)CN(C(=O)Cc1cccnc1)[C@H](C)CO2	none (no result: ARNT TACC3 PPI, PvdQ inh, ERAP1 inh)
Nc1[nH]nc2ncc3cc4ccccc4nc3c12	F508del corr 12
Cc1ccc(C2NC(=O)c3ccccc3N2)c(C)c1 (stereo not given)	F508del corr 11
C[C@H](CO)N1C[C@H](C)[C@@H](CN(C)C(=O)c2ccncc2)OCCCC[C@H](C)Oc2ccc(NC(=O)Cc3ccccc3)cc2C1=O	ARNT TACC3 PPI active (no result: PvdQ inh)
CCNC(=O)[C@@H]1[C@@H](CO)[C@@H]2Cn3c(ccc(-c4ccccc4)c3=O)[C@@H]2N1Cc1ccccn1	ARNT TACC3 PPI 43 (no result: PvdQ inh)

Source: PubChem (Broad Institute)
